Experimental data: PubChem BioAssay (EPA / NIEHS)
Activity calls are given as the source filed them. The calls were made as follows: active = hit-call score of the fitted dose curve at least 0.9, where 1 is the maximum; inactive = score below 0.9.

Key:
[1] = read-out: Macrophage colony-stimulating factor (MCSF), CSF1 (gene 1435); experiment: BSK_hDFCGF_MCSF: BioMAP Diversity Plus: hDFCGF Assay for Macrophage colony-stimulating factor (MCSF) Biomarker Activity (AID 2283060); conditions: primary human foreskin fibroblasts; actives raise or lower the signal
Outline: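 M-CSF levels, determined by ELISA, are taken at 24 h after dosing human skin fibroblasts. Responses in either direction are fitted with DMSO serving as the baseline.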

[2] = BSK_hDFCGF_SRB: Viability Assessment in the BioMAP Diversity Plus: hDFCGF Assay (AID 2283061); conditions: primary human foreskin fibroblasts;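 also: cells exposed to compound for 24 h before the read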
Outline: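 Cells were dosed with test chemical, cultured 24 h, fixed with 10% TCA, then stained with 0.1% SRB and read at 560 nm. The fibroblasts were human foreskin primary cells, and DMSO served as baseline.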

[3] = read-out: TIMP metallopeptidase inhibitor 1 (TIMP1), TIMP1 (gene 7076); experiment: BSK_hDFCGF_TIMP1: BioMAP Diversity Plus: hDFCGF Assay for TIMP metallopeptidase inhibitor 1 (TIMP1) Biomarker Activity (AID 2283062); conditions: primary human foreskin fibroblasts; actives raise or lower the signal
Outline: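 Fibroblasts from human foreskin are treated with test chemical and harvested at 24 h. TIMP-1 is quantified by ELISA, and gain or loss of signal is scored against DMSO.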

[4] = read-out: Monokine induced gamma interferon (MIG), CXCL9 (gene 4283); experiment: BSK_hDFCGF_MIG: BioMAP Diversity Plus: hDFCGF Assay for Monokine induced gamma interferon (MIG) Biomarker Activity (AID 2283063); conditions: primary human foreskin fibroblasts; actives raise or lower the signal
Outline: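 MIG signal, determined by ELISA, reflects 24 h chemical exposure of human skin primary fibroblasts. DMSO serves as negative control and baseline.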

[5] = read-out: Matrix Metallopeptidase 1 (MMP1), MMP1 (gene 4312); experiment: BSK_hDFCGF_MMP1: BioMAP Diversity Plus: hDFCGF Assay for Matrix Metallopeptidase 1 (MMP1) Biomarker Activity (AID 2283064); conditions: primary human foreskin fibroblasts; actives raise or lower the signal
Outline: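 Human foreskin fibroblasts exposed to chemical for 24 h; MMP1 detected by ELISA, with DMSO as baseline for bidirectional fitting.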

[6] = read-out: Vascular cell adhesion molecule 1 (VCAM1), VCAM1 (gene 7412); experiment: BSK_hDFCGF_VCAM1: BioMAP Diversity Plus: hDFCGF Assay for Vascular cell adhesion molecule 1 (VCAM1) Biomarker Activity (AID 2283065); conditions: primary human foreskin fibroblasts; actives raise or lower the signal;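 as to AC50: VCAM-1 protein level quantified by ELISA after 24 h chemical exposure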
Outline: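 Cells are dosed, cultured for 24 h, then VCAM-1 is quantified by ELISA; signal increases and decreases are both fitted relative to DMSO.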

[7] = read-out: Plasminogen activator inhibitor-1 (PAI1), SERPINE1 (gene 5054); experiment: BSK_hDFCGF_PAI1: BioMAP Diversity Plus: hDFCGF Assay for Plasminogen activator inhibitor-1 (PAI1) Biomarker Activity (AID 2283066); conditions: primary human foreskin fibroblasts; actives raise or lower the signal
Outline: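 PAI-1 levels in human dermal foreskin fibroblasts were quantified by ELISA 24 h after dosing, with gain or loss analysed against DMSO. Overt cytotoxicity was checked by sulforhodamine B total-protein staining in parallel cultures.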

[8] = read-out: Intercellular Adhesion Molecule 1 (ICAM1), ICAM1 (gene 3383); experiment: BSK_KF3CT_ICAM1: BioMAP Diversity Plus: KF3CT Assay for Intercellular Adhesion Molecule 1 (ICAM1) Biomarker Activity (AID 2283067); conditions: primary human keratinocytes with fibroblasts; actives raise or lower the signal
Outline: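 Dose the keratinocyte/fibroblast co-culture, wait 24 h, measure ICAM-1 by ELISA, then fit increases or decreases against DMSO. Cytotoxicity is checked in parallel cultures by SRB total-protein staining.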

[9] = BSK_KF3CT_SRB: Viability Assessment in the BioMAP Diversity Plus: KF3CT Assay (AID 2283069); conditions: primary human keratinocytes with fibroblasts;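 also: fitted for both signal gain and loss against DMSO baseline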
Outline: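 Overt cytotoxicity is assessed as total protein by sulforhodamine B staining in parallel human skin co-cultures at 24 h after dosing. DMSO serves as negative control and baseline.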

[10] = read-out: Interleukin-1 alpha (IL1a), IL1A (gene 3552); experiment: BSK_KF3CT_IL1a: BioMAP Diversity Plus: KF3CT Assay for Interleukin-1 alpha (IL1a) Biomarker Activity (AID 2283070); conditions: primary human keratinocytes with fibroblasts; actives raise or lower the signal
Outline: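 Readout is IL-1a level by ELISA, compared bidirectionally with DMSO as baseline. Cells: human keratinocytes co-cultured with foreskin fibroblasts, harvested 24 h post-dose.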

[11] = read-out: TIMP metallopeptidase inhibitor 2 (TIMP2), TIMP2 (gene 7077); experiment: BSK_KF3CT_TIMP2: BioMAP Diversity Plus: KF3CT Assay for TIMP metallopeptidase inhibitor 2 (TIMP2) Biomarker Activity (AID 2283071); conditions: primary human keratinocytes with fibroblasts; actives raise or lower the signal
Outline: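 TIMP-2 measured by ELISA at 24 h in human keratinocyte/fibroblast primary co-cultures exposed to chemicals. Both increases and decreases were fitted against DMSO. Parallel cultures were stained with SRB for total protein as an overt-cytotoxicity check.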

[12] = read-out: Transforming growth factor beta 1 (TGFb1), TGFB1 (gene 7040); experiment: BSK_KF3CT_TGFb1: BioMAP Diversity Plus: KF3CT Assay for Transforming growth factor beta 1 (TGFb1) Biomarker Activity (AID 2283072); conditions: primary human keratinocytes with fibroblasts; actives raise or lower the signal
Outline: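 ELISA quantifies TGF-b1 at 24 h post-dose in a primary human skin co-culture of keratinocytes and fibroblasts, with gain or loss judged against DMSO. Parallel SRB total-protein staining flags overt cytotoxicity.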

[13] = read-out: C-C motif chemokine 2 (Homo sapiens) (UniProt P13500); experiment: BSK_KF3CT_MCP1: BioMAP Diversity Plus: KF3CT Assay for Monocyte Chemoattractant Protein 1 (MCP1/CCL2) Biomarker Activity (AID 2283073); conditions: primary human keratinocytes with fibroblasts; actives raise or lower the signal
Outline: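 Keratinocytes and foreskin fibroblasts were co-cultured, dosed with chemical, and sampled 24 h later. MCP-1 was quantified by ELISA, and the endpoint was analyzed with bidirectional fitting using DMSO as negative control.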

[14] = read-out: Matrix Metallopeptidase 9 (MMP9), MMP9 (gene 4318); experiment: BSK_KF3CT_MMP9: BioMAP Diversity Plus: KF3CT Assay for Matrix Metallopeptidase 9 (MMP9) Biomarker Activity (AID 2283074); conditions: primary human keratinocytes with fibroblasts; actives raise or lower the signal;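 as to AC50: MMP9 protein level quantified by ELISA in the co-culture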
Outline: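 Values come from bidirectional fitting relative to DMSO of MMP-9 levels, which were measured by ELISA. Measurements were taken 24 h after chemical dosing of a keratinocyte and foreskin fibroblast co-culture.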

[15] = read-out: urokinase plasminogen activator (uPA), PLAU (gene 5328); experiment: BSK_KF3CT_uPA: BioMAP Diversity Plus: KF3CT Assay for urokinase plasminogen activator (uPA) Biomarker Activity (AID 2283075); conditions: primary human keratinocytes with fibroblasts; actives raise or lower the signal
Outline: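 Values derive from bidirectional fitting against DMSO controls. Keratinocyte/foreskin fibroblast co-cultures received chemical; 24 h later uPA was detected by ELISA, with SRB total-protein staining in parallel wells for overt cytotoxicity.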

[16] = read-out: CD40, CD40 (gene 958); experiment: BSK_LPS_CD40: BioMAP Diversity Plus: LPS Assay for CD40 Biomarker Activity (AID 2283076); conditions: primary human HUVEC with PBMC; actives raise or lower the signal
Outline: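 CD40 signal, measured by ELISA, is fitted in both directions relative to DMSO vehicle. The system is an LPS-driven human vascular primary co-culture of endothelial cells and PBMC, sampled 24 h after compound addition.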

[17] = read-out: E-selectin (Homo sapiens) (UniProt P16581); experiment: BSK_LPS_Eselectin: BioMAP Diversity Plus: LPS Assay for Eselectin Biomarker Activity (AID 2283077); conditions: primary human HUVEC with PBMC; actives raise or lower the signal
Outline: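 Signal of E-selectin, detected by ELISA, served as the endpoint; cells were umbilical vein endothelium with PBMC, read 24 h after treatment. DMSO defined baseline, and both increases and decreases were fitted.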

[18] = read-out: Interleukin-8 (IL8), CXCL8 (gene 3576); experiment: BSK_LPS_IL8: BioMAP Diversity Plus: LPS Assay for Interleukin-8 (IL8) Biomarker Activity (AID 2283078); conditions: primary human HUVEC with PBMC; actives raise or lower the signal
Outline: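 Endothelial cells and PBMC from human donors are co-cultured, treated with chemicals and LPS, then assayed for IL-8 by ELISA after 24 h. Parallel SRB staining (0.1% SRB after 10% TCA fixation, 560 nm) flags cytotoxicity.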

[19] = BSK_LPS_SRB: Viability Assessment in the BioMAP Diversity Plus: LPS Assay (AID 2283079); conditions: primary human HUVEC with PBMC;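 also: total protein by sulforhodamine B absorbance as a cytotoxicity measure; measured one day after compound addition; fitted in both directions against DMSO so loss or gain of signal counts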
Outline: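 Overt cytotoxicity was gauged by sulforhodamine B total-protein staining in a primary human vascular endothelial and mononuclear cell co-culture 24 h post-dosing. Activity was fitted in both directions relative to DMSO.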

Measured: AC50

E-selectin (Homo sapiens), sequence (P16581 whole entry, looked up): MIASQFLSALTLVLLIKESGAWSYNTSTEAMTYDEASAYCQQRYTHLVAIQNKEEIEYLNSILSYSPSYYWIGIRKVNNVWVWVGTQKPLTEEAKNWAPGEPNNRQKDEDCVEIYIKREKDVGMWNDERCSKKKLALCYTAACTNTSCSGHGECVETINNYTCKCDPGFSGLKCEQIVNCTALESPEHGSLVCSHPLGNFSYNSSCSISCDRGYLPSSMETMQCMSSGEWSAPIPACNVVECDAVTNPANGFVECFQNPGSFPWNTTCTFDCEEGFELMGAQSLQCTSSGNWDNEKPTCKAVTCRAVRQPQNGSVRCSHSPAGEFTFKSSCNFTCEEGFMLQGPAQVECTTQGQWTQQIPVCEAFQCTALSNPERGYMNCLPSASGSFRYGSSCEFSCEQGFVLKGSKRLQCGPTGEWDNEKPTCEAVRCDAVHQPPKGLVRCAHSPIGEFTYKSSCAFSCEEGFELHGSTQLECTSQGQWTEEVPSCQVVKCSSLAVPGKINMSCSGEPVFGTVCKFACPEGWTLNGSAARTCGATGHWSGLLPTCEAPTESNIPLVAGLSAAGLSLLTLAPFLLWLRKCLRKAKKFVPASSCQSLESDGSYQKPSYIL

CSC1=N[C@@](C)(c2ccccc2)C(=O)N1Nc1ccccc1
active: [14] 29.9 µM | [17] 10.6 µM | [18] 1.7 µM | [19] 20 µM
inactive: all other assays above

CNC(=O)Oc1cccc2c1OC(C)(C)O2
active: [16] 13.6 µM | [17] 20 µM | [18] 25.2 µM
inactive: all other assays above

CCCCOC(=O)[C@@H](C)Oc1ccc(Oc2ccc(C#N)cc2F)cc1
inactive: all assays above

CNC(=O)ON=C(C)SC
inactive: all assays above

CCc1cccc(CC)c1N(COC)C(=O)CCl
active: [1] 18.9 µM | [2] 24 µM | [4] 10.1 µM | [6] 8.35 µM | [14] 20 µM | [16] 13.8 µM | [17] 33.8 µM | [19] 3.97 µM
inactive: all other assays above

CN(C)C(=O)Nc1cccc(C(F)(F)F)c1
inactive: all assays above

CCOC(=O)CC(SP(=O)(OC)OC)C(=O)OCC (stereo not drawn)
active: [6] 10.8 µM | [17] 2.5 µM
inactive: all other assays above

CSc1nnc(C(C)(C)C)c(=O)n1N
active: [3] 30.4 µM
inactive: all other assays above

C[Si](Cn1cncn1)(c1ccc(F)cc1)c1ccc(F)cc1
active: [17] 15 µM
inactive: all other assays above

CNc1cnn(-c2cccc(C(F)(F)F)c2)c(=O)c1Cl
inactive: all assays above

CCOC(=O)COc1cc(-c2nn(C)c(OC(F)F)c2Cl)c(F)cc1Cl
active: [5] 0.148 µM
inactive: all other assays above

Cc1ccn2nc(S(=O)(=O)Nc3c(F)cccc3F)nc2n1
active: [19] 1.06 µM
inactive: all other assays above
